# Reference: ChEMBL document CHEMBL3988442, “University of Dundee, Small-Polar-MMV Screening Library” (2021)
# “And” between values parts separate entries of the source, which are not always exact repeats. Equal values may be shown once. For some of these results: Entries with a potency or affinity are not part of this list.
# Tests used:
# Design in all cases: scale not given: direction of the effect not stated beside the values
# [1] = target: Protein translocase subunit SecA (Escherichia coli (strain K12)) (UniProt P10408); assay: Assay to Identify E. coli SecA ATPase Inhibitors; type: functional; details: 30 µM
# Protein translocase subunit SecA (Escherichia coli (strain K12)), sequence (P10408 whole entry): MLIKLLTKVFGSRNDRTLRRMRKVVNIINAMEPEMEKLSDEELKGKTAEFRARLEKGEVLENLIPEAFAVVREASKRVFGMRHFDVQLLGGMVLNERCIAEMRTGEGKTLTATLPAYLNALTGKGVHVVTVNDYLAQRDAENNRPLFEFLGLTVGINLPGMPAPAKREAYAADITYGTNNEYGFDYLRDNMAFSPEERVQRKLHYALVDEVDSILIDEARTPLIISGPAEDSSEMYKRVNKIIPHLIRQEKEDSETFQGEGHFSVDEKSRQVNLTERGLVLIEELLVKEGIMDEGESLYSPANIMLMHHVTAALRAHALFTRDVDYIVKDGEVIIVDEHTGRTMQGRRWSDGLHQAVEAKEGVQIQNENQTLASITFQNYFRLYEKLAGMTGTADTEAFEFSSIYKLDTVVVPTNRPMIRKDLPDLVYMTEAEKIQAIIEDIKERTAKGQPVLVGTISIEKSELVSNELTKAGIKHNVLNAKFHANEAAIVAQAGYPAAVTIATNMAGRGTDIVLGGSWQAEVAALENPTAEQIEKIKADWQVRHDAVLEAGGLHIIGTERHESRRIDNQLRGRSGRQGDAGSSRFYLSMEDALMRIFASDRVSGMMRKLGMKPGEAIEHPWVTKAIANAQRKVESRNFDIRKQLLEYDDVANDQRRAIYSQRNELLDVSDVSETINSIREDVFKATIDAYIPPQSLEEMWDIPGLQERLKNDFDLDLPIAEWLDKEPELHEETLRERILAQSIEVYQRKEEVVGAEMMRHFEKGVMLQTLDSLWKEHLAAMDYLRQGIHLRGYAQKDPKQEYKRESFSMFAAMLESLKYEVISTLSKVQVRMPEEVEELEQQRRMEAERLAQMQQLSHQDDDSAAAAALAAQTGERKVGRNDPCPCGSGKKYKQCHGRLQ
# [2] = target: T1, Ubiquitin-activating enzyme e1, putative (Leishmania donovani (strain BPK282A1)) (UniProt E9BSI1); assay: Leishmania donovani Ubiquitin Activating Enzyme (LdE1); type: functional; details: 30 µM
# T1 sequence (whole entry): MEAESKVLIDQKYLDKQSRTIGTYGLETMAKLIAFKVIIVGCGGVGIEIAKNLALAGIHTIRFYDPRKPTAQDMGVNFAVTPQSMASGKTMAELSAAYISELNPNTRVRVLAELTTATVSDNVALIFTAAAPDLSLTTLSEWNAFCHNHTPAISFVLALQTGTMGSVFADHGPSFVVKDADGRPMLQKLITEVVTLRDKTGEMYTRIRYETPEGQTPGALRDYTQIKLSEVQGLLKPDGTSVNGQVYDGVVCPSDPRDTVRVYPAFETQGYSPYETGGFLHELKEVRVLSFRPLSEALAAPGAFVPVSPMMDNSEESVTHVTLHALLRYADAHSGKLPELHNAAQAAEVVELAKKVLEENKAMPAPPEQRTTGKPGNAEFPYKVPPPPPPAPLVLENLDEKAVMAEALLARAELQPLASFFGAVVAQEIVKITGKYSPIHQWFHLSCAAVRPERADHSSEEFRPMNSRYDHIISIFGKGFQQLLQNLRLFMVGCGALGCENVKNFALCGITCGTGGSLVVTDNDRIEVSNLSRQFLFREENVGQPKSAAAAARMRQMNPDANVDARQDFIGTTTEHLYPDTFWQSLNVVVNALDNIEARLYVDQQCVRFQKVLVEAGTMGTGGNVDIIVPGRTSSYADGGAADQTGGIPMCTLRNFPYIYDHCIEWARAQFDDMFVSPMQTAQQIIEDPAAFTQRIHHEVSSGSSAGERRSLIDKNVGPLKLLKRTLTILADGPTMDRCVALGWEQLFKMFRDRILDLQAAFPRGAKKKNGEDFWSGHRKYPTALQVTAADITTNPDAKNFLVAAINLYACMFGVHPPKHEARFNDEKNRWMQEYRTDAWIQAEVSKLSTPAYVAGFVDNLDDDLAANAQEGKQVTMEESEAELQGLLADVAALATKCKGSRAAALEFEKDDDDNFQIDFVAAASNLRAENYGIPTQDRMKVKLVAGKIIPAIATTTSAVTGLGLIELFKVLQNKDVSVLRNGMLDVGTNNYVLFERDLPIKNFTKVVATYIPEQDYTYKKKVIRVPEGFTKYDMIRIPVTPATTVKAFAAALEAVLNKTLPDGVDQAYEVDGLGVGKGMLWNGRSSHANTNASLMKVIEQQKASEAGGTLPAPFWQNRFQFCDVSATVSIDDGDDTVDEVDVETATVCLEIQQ
# [3] = target: AMP-activated protein kinase, AMPK (Homo sapiens) (UniProt P54646+O43741+P54619+Q9UGJ0+Q9Y478+Q13131+Q9UGI9); assay: AMP-dependent Kinase enzyme assay. An in vitro enzyme assay that detects ADP turnover that is directly proportional to AMPK activity. This uses naive AMPK that is activated during the assay with MK-8722; type: functional; details: 30 µM
# [4] = target: Sialic acid-binding Ig-like lectin 9 (Homo sapiens) (UniProt Q9Y336); assay: Hs-Siglec9 ALPHAscreen SOP 20170721; details: 10 µM
# Sialic acid-binding Ig-like lectin 9 (Homo sapiens), sequence (Q9Y336 whole entry): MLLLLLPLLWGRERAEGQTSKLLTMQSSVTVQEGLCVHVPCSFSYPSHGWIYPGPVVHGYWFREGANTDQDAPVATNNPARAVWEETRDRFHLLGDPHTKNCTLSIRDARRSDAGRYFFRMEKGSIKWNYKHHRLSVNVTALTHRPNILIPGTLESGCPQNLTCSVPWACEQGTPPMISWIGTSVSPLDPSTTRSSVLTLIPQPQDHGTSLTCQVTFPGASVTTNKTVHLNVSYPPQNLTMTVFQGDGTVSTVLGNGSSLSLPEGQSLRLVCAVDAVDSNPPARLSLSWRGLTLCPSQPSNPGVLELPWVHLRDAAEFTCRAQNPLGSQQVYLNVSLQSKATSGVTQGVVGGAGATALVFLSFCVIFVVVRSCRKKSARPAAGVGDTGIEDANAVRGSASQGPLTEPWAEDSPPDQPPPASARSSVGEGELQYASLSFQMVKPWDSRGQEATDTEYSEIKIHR
# Trypanosoma cruzi = assay: Trypanosoma cruzi phosphomannomutase and mannose-1-phosphate guanylyltransferase assay; type: functional; details: 10 µM
# [5] = target: T2, Arginase-2, mitochondrial (Homo sapiens) (UniProt P78540); assay: in vitro enzyme assay to detect the production of urea directly proportional to the activity of Arginase II; type: functional; details: 33.3 µM; note: in the data most compounds retested in dose-response had high values
# T2 sequence (whole entry): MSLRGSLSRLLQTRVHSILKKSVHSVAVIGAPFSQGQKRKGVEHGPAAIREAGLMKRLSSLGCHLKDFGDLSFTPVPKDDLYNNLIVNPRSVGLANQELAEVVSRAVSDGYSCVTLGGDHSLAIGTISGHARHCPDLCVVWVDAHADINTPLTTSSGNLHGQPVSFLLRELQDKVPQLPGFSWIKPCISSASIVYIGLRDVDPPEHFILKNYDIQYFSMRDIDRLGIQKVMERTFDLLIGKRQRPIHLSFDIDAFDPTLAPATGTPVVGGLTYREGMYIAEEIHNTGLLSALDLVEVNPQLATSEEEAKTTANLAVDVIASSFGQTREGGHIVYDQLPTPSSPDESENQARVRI
# [6] = target: T3, Proteasome subunit beta (Trypanosoma cruzi) (UniProt O96673); assay: Trypanosoma cruzi proteasome chymotrypsin-like activity (TcProtChymo) assay.; note: in the data most compounds retested in dose-response had high values; type: functional; details: 9.37 µM
# T3 sequence (whole entry): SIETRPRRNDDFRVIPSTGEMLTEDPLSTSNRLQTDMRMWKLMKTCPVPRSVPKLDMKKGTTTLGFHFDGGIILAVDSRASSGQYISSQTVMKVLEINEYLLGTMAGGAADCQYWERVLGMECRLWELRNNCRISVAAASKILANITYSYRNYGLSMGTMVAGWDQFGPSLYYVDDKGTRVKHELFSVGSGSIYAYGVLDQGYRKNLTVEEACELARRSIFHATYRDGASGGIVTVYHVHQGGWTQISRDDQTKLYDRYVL
# Homo sapiens = species: Homo sapiens; assay: To identify inhibition of the IFN signalling (Jak-Stat) pathway via expression of an eGFP reporter gene under the control of an IFN-stimulated response element (ISRE) containing MxA promoter.; type: functional; details: 30 µM
# [7] = target: T4, Tyrosyl-tRNA synthetase, putative (Trypanosoma cruzi (strain CL Brener)) (UniProt Q4DSP6); assay: Trypanosoma cruzi tyrosyl tRNA synthetase (TcYRS) _High Tyrosine SOP; type: functional; details: 30 µM; note: in the data most compounds retested in dose-response had high values
# T4 sequence (whole entry): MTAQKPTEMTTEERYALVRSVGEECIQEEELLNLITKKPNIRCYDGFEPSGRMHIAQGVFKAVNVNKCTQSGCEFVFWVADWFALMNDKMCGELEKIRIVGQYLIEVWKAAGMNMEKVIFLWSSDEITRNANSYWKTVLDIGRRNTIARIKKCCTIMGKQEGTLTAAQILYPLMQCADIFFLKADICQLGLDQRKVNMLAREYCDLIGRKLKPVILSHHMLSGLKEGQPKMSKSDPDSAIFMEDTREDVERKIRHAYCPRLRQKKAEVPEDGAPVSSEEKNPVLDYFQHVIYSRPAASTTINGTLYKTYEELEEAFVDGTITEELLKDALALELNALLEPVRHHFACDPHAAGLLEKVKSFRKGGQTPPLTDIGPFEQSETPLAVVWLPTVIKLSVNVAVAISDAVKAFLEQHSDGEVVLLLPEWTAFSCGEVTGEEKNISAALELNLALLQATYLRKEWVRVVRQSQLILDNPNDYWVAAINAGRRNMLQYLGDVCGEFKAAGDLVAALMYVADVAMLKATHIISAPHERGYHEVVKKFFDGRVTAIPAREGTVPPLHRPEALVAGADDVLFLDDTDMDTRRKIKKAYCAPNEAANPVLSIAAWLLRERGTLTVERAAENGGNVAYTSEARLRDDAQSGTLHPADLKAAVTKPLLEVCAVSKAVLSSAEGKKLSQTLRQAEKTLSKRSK
# [8] = target: T4, Tyrosyl-tRNA synthetase, putative (Trypanosoma cruzi (strain CL Brener)); assay: Trypanosoma cruzi tyrosyl tRNA synthetase (TcYRS) SOP; type: functional; details: 30 µM
# [9] = target: Chromo domain-containing protein 1 (Saccharomyces cerevisiae (strain ATCC 204508 / S288c) (Baker's yeast)) (UniProt P32657); assay: ScCHD-1 Enzyme Inhibition Assay; type: functional; details: 30 µM; note: in the data most compounds retested in dose-response had high values
# Chromo domain-containing protein 1 (Saccharomyces cerevisiae (strain ATCC 204508 / S288c) (Baker's yeast)), sequence (P32657 whole entry, the tested form may be a part): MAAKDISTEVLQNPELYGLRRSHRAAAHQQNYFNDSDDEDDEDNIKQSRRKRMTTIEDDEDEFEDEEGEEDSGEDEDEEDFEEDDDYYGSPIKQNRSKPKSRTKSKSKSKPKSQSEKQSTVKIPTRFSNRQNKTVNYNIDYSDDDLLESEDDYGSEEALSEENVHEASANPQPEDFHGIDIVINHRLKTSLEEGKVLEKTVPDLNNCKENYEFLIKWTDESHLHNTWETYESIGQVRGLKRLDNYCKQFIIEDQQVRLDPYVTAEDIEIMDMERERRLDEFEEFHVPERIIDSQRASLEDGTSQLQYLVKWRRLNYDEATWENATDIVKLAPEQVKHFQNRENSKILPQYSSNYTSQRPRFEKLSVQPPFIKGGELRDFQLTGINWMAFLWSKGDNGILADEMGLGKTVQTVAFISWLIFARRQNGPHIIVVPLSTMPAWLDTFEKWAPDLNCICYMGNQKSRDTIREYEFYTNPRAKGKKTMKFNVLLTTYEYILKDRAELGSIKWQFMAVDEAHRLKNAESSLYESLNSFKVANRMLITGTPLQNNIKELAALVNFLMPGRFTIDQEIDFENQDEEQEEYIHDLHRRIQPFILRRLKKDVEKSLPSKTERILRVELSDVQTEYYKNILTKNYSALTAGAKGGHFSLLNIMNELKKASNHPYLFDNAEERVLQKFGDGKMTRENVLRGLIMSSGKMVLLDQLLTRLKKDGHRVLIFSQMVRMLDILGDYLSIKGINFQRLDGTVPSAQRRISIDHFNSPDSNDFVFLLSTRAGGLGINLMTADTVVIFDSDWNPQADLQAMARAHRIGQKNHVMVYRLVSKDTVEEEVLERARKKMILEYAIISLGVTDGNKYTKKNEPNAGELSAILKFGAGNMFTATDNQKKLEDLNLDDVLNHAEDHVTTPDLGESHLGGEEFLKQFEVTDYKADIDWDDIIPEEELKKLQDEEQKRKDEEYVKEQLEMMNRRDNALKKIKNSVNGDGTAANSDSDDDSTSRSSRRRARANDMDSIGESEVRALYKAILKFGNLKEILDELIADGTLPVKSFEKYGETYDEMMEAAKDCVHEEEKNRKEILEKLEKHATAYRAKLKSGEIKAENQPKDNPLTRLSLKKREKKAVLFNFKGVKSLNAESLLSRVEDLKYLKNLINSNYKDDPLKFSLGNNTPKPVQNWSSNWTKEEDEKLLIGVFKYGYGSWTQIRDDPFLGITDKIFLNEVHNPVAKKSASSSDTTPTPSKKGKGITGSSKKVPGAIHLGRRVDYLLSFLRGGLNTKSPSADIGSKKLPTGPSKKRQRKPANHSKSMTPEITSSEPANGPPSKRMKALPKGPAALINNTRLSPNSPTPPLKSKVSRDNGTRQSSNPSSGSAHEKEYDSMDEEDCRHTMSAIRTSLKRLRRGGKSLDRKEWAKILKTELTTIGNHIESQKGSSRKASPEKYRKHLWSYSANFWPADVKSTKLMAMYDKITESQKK
# N/A = assay: Trypanosoma cruzi proteasome luciferase counter-screen; type: functional; details: 9.37 µM
SMILES,Percent Effect [1],Percent Effect [2],Percent Effect [3],Percent Effect [4],Percent Effect (Trypanosoma cruzi),Percent Effect [5],Percent Effect [6],Percent Effect (Homo sapiens),Percent Effect [7],Percent Effect [8],Percent Effect [9],Percent Effect (N/A)
CC(=O)N1CCN(CC2CCOc3ccccc3C2)CC1 (stereo not given),-5.96%,-1.39%,-8.25%,5.04%,-5.34%,0.883%,14.6%,-1.92%,1.05%,-7.69%,-1.42%,–
NCCn1nc(C2CCN(C(=O)CC3CCCCC3)C2)c2nccnc21 (stereo not given),-2.44%,-10.7%,3.88%,8.44%,1.57%,-3.5%,-10.5%,11.9%,-8.51%,8.97%,-1.74%,–
CN(Cc1cc[nH]n1)C(=O)c1cccc(CCC(C)(C)O)c1,-4.29%,-2.67%,0.5%,1.39%,-5.16%,-0.521%,–,-13.1%,0.546%,3.7%,-5.03%,6.9% and 8.45%
Cn1cccc1C(=O)N1CCc2ncnc(C3CC3)c2CC1,-4.53%,13.3%,9.69%,-5.45%,-5.12%,-0.699%,21.1%,22.4%,0%,6.41%,-1.35%,–
CCN1CCC(CNC(=O)NCc2cc(-c3ccc(C)cc3)no2)C1 (stereo not given),0.151%,0%,-6.65%,3.46%,3.44%,-3.14%,12.2%,5.69%,10.9%,25.6%,-5.52%,–
